CYP2C9 activ: increases human cytochrome P450 2C9 activity. P11712. recombinant CYP2C9, luciferin-H conversion, luminescence; active compounds read high; factor 1 = untreated enzyme, 0 = blocked. activation factor at 5 µM. 96,000 tested, 1.4% active. AID 1024;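 active = activation factor of 2 or more for CYP2C9 at a 5 µM dose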;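 also: 0 = sulfaphenazole-blocked wells and 1 = vehicle-only wells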
CYP2C19 act: cytochrome P450 2C19 (human) activation; P33261; recombinant CYP2C19, luciferin-H EGE luminescence; active compounds read high; 0 = fully inhibited enzyme, 1 = untreated enzyme; activation factor at 5 µM; 96,000 tested, under 10 active; AID 1025;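 active = activation factor of at least 2 at 5 µM in the primary screen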;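 also: 0 = wells with 2.5 mM tranylcypromine and 1 = vehicle-only wells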
Target sequence (P33261 whole entry, looked up): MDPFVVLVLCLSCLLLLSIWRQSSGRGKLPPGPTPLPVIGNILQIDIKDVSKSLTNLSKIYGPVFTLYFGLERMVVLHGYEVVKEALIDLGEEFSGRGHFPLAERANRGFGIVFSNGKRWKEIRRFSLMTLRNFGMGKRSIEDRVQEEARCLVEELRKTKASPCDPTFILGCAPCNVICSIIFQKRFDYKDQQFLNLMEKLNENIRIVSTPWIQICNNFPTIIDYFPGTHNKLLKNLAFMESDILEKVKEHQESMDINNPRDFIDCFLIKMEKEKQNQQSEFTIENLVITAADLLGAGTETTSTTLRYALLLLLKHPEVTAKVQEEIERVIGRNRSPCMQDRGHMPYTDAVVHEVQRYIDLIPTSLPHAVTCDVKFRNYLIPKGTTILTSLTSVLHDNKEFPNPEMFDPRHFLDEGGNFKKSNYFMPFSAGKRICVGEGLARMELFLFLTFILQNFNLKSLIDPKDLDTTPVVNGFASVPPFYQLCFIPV
CYP2C9 inh: blocks human cytochrome P450 2C9. CYP2C9 Supersomes, luciferin-H conversion, luminescence. inhibition, % at 5 µM. 96,000 tested, 20% active. AID 777;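 active = blocking of liver enzyme CYP2C9 beyond about 50% at 5 µM, limit read from the data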
sEH inhibitor: soluble epoxide hydrolase (human) inhibition; recombinant human sEH enzymatic activity assay; 91,000 tested, 0.34% active; inhibition, % at 2 µM; in the data active = inhibition above about 80%
sEH activator: soluble epoxide hydrolase (human) activation | P34913 | purified human sEH enzymatic activity, activator screen | activation, % at 2 µM | 91,000 tested, 0.04% active; in the data active = activation above about 37%
CYP2C19 inhib: inhibitors of human CYP2C19; CYP2C19 Supersomes, luciferin-H EGE luminescence, 30 min; inhibition, % at 5 µM; 96,000 tested, 21% active; P33261;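 active = CYP2C19 inhibition above a set limit at 5 µM in the primary screen, cut at about 50% in these data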;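 also: plate controls were negative control wells for no effect and 2.5 mM tranylcypromine positive control for full effect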
The depositor's hits bear a star; . = no result shown. Shown are actives, neighbours in structure and some others; about 27% of the full set was active somewhere.

SMILES	CYP2C9 activ	CYP2C19 act	CYP2C9 inh	sEH inhibitor	sEH activator	CYP2C19 inhib
C=CCN(CC=C)CC(=O)Nc1ccc(S(N)(=O)=O)cc1	.	.	.	10.1	-5.3	.
C=CCN=C(NC#N)SCC(=O)c1cccc(OC)c1	1.3	0.1	-25.8	-8.4	11.7	94.9*
COCCN(C(=O)CSc1nnc(Nc2ccccc2F)s1)c1c(N)n(Cc2ccccc2)c(=O)[nH]c1=O	0.4	0.7	62.2*	6.0	-5.2	31.9
COc1ccc(C2/C(=C(/O)c3ccccc3)C(=O)C(=O)N2CCN2CCOCC2)c(OC)c1 (configuration not stated)	0.9	1	9.6	5.6	-5.6	-1.5
Cc1ccc(C)c(-c2csc(N)c2C(=O)OC(C)C)c1	0.3	0.3	67.0*	3.6	-4.9	69.2*
COC(=O)c1ccc(Cl)c(NC(=O)CN2CCN(Cc3ccccc3)CC2)c1	0.9	0.7	9.6	-5.4	6.9	28.1
Nn1c(SCc2ccccc2)nnc1-c1ccco1	1.1	0.9	-10.9	-4.6	7.0	13.0
CCc1ccc2[nH]c(=O)c(CN(CCCN3CCOCC3)C(=O)Nc3ccccc3)cc2c1	0.5	0.4	48.2	8.0	-7.3	56.0*
O=c1cc(-c2ccccc2F)oc2ccccc12	.	.	.	-7.0	9.7	.
CC1CCCCN1C(=O)CSc1nnc(-c2ccco2)n1CC1CCCO1 (configuration not stated)	0.9	0.2	10.9	-5.4	5.5	83.2*
COc1ccc(OC)c(C(=O)CSc2nc3cccnc3n2C)c1	0.2	0	77.2*	-8.7	7.7	98.2*
Cn1c(=O)n(Cc2ccc(Cl)cc2)c2ccccc21	0.7	0.2	33.6	11.4	-11.1	76.3*
O=C(NCCN1CCN(c2ccccc2)CC1)C1CCN(S(=O)(=O)c2cccc3nonc23)CC1	1.1	0.5	-14.2	17.7	-19.5	52.2*
CCOC(=O)/C(=C\Nc1ccccc1C(F)(F)F)Sc1ncc(C(F)(F)F)cc1Cl	0.2	0.4	81.5*	-3.0	3.3	59.1*
Cn1c(=O)oc2cc(S(=O)(=O)N3CCCC(C(=O)NC4CCCc5ccccc54)C3)ccc21 (configuration not stated)	0.4	0.9	60.5*	11.9	-12.8	6.8
CC1CCCC(C)N1C(=O)CSc1nnc(-c2cccs2)o1 (configuration not stated)	0.5	0.2	47.7	-2.3	2.4	84.2*
CCc1ccc(NC(=O)CSC2=C(C#N)C(c3ccco3)C3=C(CCCC3=O)N2)cc1 (configuration not stated)	0.8	0.7	19.3	13.7	-12.2	32.8
O=c1oc2ccccc2cc1-c1nc(-c2cccs2)cs1	0.7	1.1	29.5	-0.8	3.0	-5.0
Cc1cc(NCC(C)C)n2ncnc2n1	1.2	1.1	-18.3	-2.9	6.6	-13.5
CN1CCN(c2nc(-c3ccncc3)nc3ccccc23)CC1	0.8	0.7	19.7	1.4	-1.1	27.9
C=CCC(C=C)S(=O)(=O)c1ccc(C)cc1 (configuration not stated)	0.9	0.1	14.1	-5.3	7.3	86.7*
O=C(O)c1cccc(NC(=O)C23CC4CC(C2)CC(n2cnc(Cl)n2)(C4)C3)c1	0.3	0.4	70.9*	-1.1	2.5	61.7*
CC(C)(C)n1nnnc1C(c1ccccc1F)N1CCN(C2CCCC2)CC1 (configuration not stated)	1	1.1	3.2	.	.	-9.1
Cc1cc(C)nc(SCC(=O)Oc2ccc3oc(=O)cc(C)c3c2)n1	2.5*	1	-152.3	12.7	-11.6	-0.5
O=C(Oc1ccc(OC(=O)N2CCCCC2)cc1)c1ccccc1	1.2	0.7	-24.9	6.7	-1.7	34.7
SMILES	CYP2C9 activ	CYP2C19 act	CYP2C9 inh	sEH inhibitor	sEH activator	CYP2C19 inhib
Cc1nc(NC(=O)CN(C)S(=O)(=O)c2ccc(Br)cc2)sc1C	0.3	0.1	67.1*	-10.9	8.3	94.1*
COc1ccc(OC)c(NC(=O)CSc2nc3ccccc3c(=O)n2CCNC(C)=O)c1	.	.	.	-28.4	28.5	.
Cc1ccc(C(O)c2ccncc2)cc1 (configuration not stated)	0.2	0.3	77.8*	-28.8	28.5	71.9*
O=C(COc1ccc(Br)cc1)Nc1ccc([N+](=O)[O-])cn1	1.1	0.8	-8.8	-9.8	13.0	20.1
COc1ccc(-c2nnc(SCc3nnc(-c4ccccc4)o3)n2-c2ccccc2)cc1	1	1.1	-2.3	.	.	-7.8
Cc1ccc(-c2nc3ccccc3[nH]2)s1	0.7	0.6	32.6	.	.	39.5
CCN(CC)CCN=C1CCCc2ccccc2N1	0.9	1	9.0	10.1	-9.6	4.7
O=c1[nH]n(-c2ccc(Cl)cc2)c2ncccc12	1.1	1	-5.2	-0.9	3.8	-3.7
CC1CC(C)CN(CCC(=O)Nc2cccc(Cl)c2)C1 (configuration not stated)	0.8	0.3	17.5	-1.3	2.7	69.2*
Fc1cccc(Cl)c1Cn1nnc2c(-n3ccnc3)ncnc21	0.3	0.1	66.4*	.	.	94.9*
Cc1ccc(S(=O)(=O)NCCSc2nnnn2-c2cc(C)ccc2C)cc1	1.4	0.4	-35.0	1.9	1.3	61.2*
COc1ccc(CC(=O)OCC(=O)NC(=O)NC(C)C)cc1	1	1	3.6	7.3	-6.5	-3.0
Clc1ccc2c(N3CCCC3)ccnc2c1	1.1	0.9	-5.5	1.2	-1.1	7.5
Cc1ccnc(SCC(=O)Nc2oc(-c3ccccc3)c(-c3ccccc3)c2C#N)n1	0.1	0.6	88.5*	-3.9	4.0	36.5
COc1ccc(CNC(=O)COC(=O)c2cc(-c3cccs3)nc3ccccc23)cc1OC	0.3	1	74.8*	-4.6	8.4	2.8
Cc1cccc(CSc2nnc(-c3ccco3)n2C)c1	1	0.6	3.3	-1.1	1.5	37.1
COC(=O)c1ccc(CC(=O)c2c(C)cc(O)cc2O)o1	0.4	0.1	60.5*	1.4	-1.1	93.3*
CCC(c1nnnn1CCc1ccccc1)N(Cc1ccco1)Cc1cc2cc(C)cc(C)c2[nH]c1=O (configuration not stated)	0.9	0.6	11.9	-4.2	4.2	39.0
COc1ccc2[nH]c(C)c(C(=O)CN3CCN(C/C=C/c4ccccc4)CC3)c2c1	0.5	0.9	54.2*	-10.4	11.8	11.2
O=C(O)c1ccc(-c2ccc(O)c(F)c2)cc1	1	1.2	-4.7	8.0	-8.3	-16.0
COC(=O)c1ccc2c(=O)n(C3CCCCC3)c(SCC#N)nc2c1	1.1	1.1	-9.1	-20.9	20.7	-5.8
CCOC(=O)c1ccc(CC(=O)c2ccc(O)cc2O)o1	0.6	0.5	41.0	7.5	-7.5	46.9
COc1ccc(C(=O)CSc2nnnn2Cc2ccccc2)cc1	0.6	0.4	37.1	-3.2	3.4	59.9*

Assay outcomes deposited in PubChem BioAssay by several laboratories.
